Experimental data published in PubChem BioAssay (EPA / NIEHS).
The source made the active and inactive calls. The calls were made as follows: active = hit-call score of the fitted dose curve at least 0.9, where 1 is the maximum; inactive = score below 0.9.

Experiment: CEETOX_H295R_PROG: CeeTox H295R High-throughput Steroidogenesis Assay for Progesterone (PROG) (AID 2283442);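 as to AC50: human H295R adrenal cells primed with 10 µM forskolin before dosing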
Details: actives raise or lower the signal
Experimental: CEETOX_H295R is a cell-based, multiplexed-readout assay that uses H295R, a human adrenal gland cell line, with measurements taken at 48 hours after chemical dosing in a 96-well plate.CEETOX_H295R_PROG is one of 23 assay component(s) measured or calculated from the CEETOX_H295R assay. It is designed to make measurements of hormone induction, a form of inducible reporter, as detected with absorbance signals by HPLC-MS-MS technology.Data from the assay component CEETOX_H295R_PROG was analyzed into 1 assay endpoint. This assay endpoint, CEETOX_H295R_PROG, was analyzed with bidirectional fitting relative to DMSO as the negative control and baseline of activity. Using a type of inducible reporter, gain or loss-of-signal activity using HPLC-MS-MS was used to understand synthesis of Progesterone in H295R cell line at 48hr of chemical exposure. To generalize the intended target to other relatable targets, this assay endpoint is annotated to the steroid hormone intended target family, where the subfamily is progestagens.
Cell culture and media preparation procedures were conducted in accordance with OECD Test No. 456 guidelines, with minor modifications. H295R cells (ATCC CRL-2128) were expanded for 5 passages and frozen in batches in liquid nitrogen. Prior to the steroidogenesis assay, H295R cells were thawed and passed at least 4 times. The maximum passage was 10. Cells were maintained in a 1:1 mixture of DMEM/F12 supplemented with 5ml/L ITS+ Premix (BD Bioscience) and 12.5 ml/L Nu-Serum (BD Bioscience). After seeding cells into 96-well plates at 50-60% confluency, cells were allowed to adhere overnight. Prior to chemical testing, culture medium was replaced with 175 uL medium containing 10 uM forskolin to stimulate steroidogenesis for 48 hours. Following prestimulation, forskolin medium was replaced with medium containing test chemical solubilized in DMSO (ensuring a final concentration of 0.1% DMSO). Test chemicals were incubated for 48 hours, then the medium was removed and split into 2 vials containing approximately 75uL each, and stored at -80 C prior to hormone analysis. For steroid quantification, media samples were shipped to OpAns, LLC (Durham, NC) on dry ice, and samples were thawed to room temperature prior to liquid-liquid extraction. Steroid hormones were extracted from media samples using methyl tertbutyl ether (MTBE). An extra derivatization with dansyl chloride was included for estrogen (estrone and estradiol) detection only. Steroid hormones were separated by HPLC, eluted using a reverse phase C18 gradient with electrospray positive ionization, followed by quantification by tandem mass spectrometry (MS/MS). Data were acquired on a MassHunter Workstation Acquisition version B03.01 (Agilent Technologies, Inc.) and processed using MassHunter Quantitative Analysis for QQQ. Accuracy was determined for each hormone analyte from 3 standards to determine upper and lower limits of quantification (ULOQ and LLOQ, respectively) using a 7-point standard curve. Precision and accuracy of the extraction and quantification methods were calculated as the percent relative standard deviation (%RSD) of the spiked standards and percent spiked standard recovered, respectively. The goal was to achieve 100% accuracy (i.e., recover all spiked-in standard at quantification with minimal loss during run time) and good precision (i.e., have %RSD <15% to ensure reproducibility). Test medium was removed following chemical exposure, and cell viability was evaluated in the same wells by MTT. MTT procedures were as follows: after removal of test medium, 500 uL of 0.5 mg/ml of 3-[4,5-dimethylthiazol-2-y]2,5-diphenyltetrazoliumbromide solution was added to the cells. Following a 4-hour incubation at 37 C and 5% CO2 to allow formazan-crystal formation, the MTT solution was removed and blue formazan salt crystals were solubilized using 500uL anhydrous isopropanol with shaking for 20 minutes. Absorbance was read at 570 and 650nm using a Packard Fusion microplate reader. […]
For OCc1c[nH]c2ccccc12, the outcome was “inactive”. In the case of COc1cc2c(c(OC)c1OC)-c1ccc(OC)c(=O)cc1[C@@H](NC(C)=O)CC2, the outcome is reported as “inactive”. For CCCCCCCCN(C)C, the outcome was “inactive”. With C[C@]12C=CC(=O)C=C1CC[C@H]1[C@@H]3C[C@@H](O)[C@](O)(C(=O)CO)[C@@]3(C)C[C@H](O)[C@@]12F the outcome was “inactive”. In the case of CC(C)c1nnc2ccc(-c3ocnc3-c3cc(F)ccc3F)cn12, the outcome is reported as “inactive”. In the case of CCCCC(CC)C(=O)OCCOCCOCCOC(=O)C(CC)CCCC (configuration not stated), the outcome is reported as “inactive”. With CCOc1ccc2[nH]cc(C(=O)NCc3ccccc3)c(=O)c2n1 the outcome was “inactive”. For Cc1ncc([C@@H](CCCCCCc2ccc3c(n2)NCCC3)CC(=O)O)cn1, the AC50 was 12500 nM (active). For CC[C@H](C)C(=O)O[C@H]1C[C@H](O)C=C2C=C[C@H](C)[C@H](CC[C@@H](O)C[C@@H](O)CC(=O)O)[C@H]21, the AC50 was 949 nM (active). In the case of C[C@@H](Oc1ccc(CNC(=O)c2cccnc2Oc2ccc3c(c2)OCO3)c(F)c1)C(=O)O, the outcome is reported as “inactive”. In the case of CCCOc1ccc(S(=O)(=O)N2CCN(CC)CC2)cc1-c1nc2c(CC)n(Cc3ccccn3)nc2c(=O)[nH]1, the outcome is reported as “inactive”. With CCCCCCCCCCCCCCO the outcome was “inactive”. For C=CCc1cc(S(=O)(=O)c2ccc(O)c(CC=C)c2)ccc1O, the AC50 was 351 nM (active). With CCN(CC)C(=S)SSC(=S)N(CC)CC the outcome was “inactive”. In the case of CCCCCCCC1CCC(=O)O1 (configuration not stated), the outcome is reported as “inactive”. With CCn1nc(C)c2c1C(=O)NCC(c1ccc(O)cc1)=N2 the AC50 was 1910 nM (active). In the case of Nc1ccn([C@@H]2O[C@H](CO)[C@@H](O)[C@@H]2O)c(=O)n1, the outcome is reported as “inactive”.
